# Experimental data as given in PubChem BioAssay.
# Target: NADPH oxidase 5 (Homo sapiens) (UniProt Q96PH1)
# Experiment: compounds shifting NOX5 Amplex Red fluorescence – cell-based, HEK293-NOX5, NOX inhibitor project, primary screen (AID 1161)
# Details: HEK293-NOX5, ionomycin, 45 min, higher = more signal
# NADPH oxidase 5 (Homo sapiens), sequence (Q96PH1 whole entry, looked up): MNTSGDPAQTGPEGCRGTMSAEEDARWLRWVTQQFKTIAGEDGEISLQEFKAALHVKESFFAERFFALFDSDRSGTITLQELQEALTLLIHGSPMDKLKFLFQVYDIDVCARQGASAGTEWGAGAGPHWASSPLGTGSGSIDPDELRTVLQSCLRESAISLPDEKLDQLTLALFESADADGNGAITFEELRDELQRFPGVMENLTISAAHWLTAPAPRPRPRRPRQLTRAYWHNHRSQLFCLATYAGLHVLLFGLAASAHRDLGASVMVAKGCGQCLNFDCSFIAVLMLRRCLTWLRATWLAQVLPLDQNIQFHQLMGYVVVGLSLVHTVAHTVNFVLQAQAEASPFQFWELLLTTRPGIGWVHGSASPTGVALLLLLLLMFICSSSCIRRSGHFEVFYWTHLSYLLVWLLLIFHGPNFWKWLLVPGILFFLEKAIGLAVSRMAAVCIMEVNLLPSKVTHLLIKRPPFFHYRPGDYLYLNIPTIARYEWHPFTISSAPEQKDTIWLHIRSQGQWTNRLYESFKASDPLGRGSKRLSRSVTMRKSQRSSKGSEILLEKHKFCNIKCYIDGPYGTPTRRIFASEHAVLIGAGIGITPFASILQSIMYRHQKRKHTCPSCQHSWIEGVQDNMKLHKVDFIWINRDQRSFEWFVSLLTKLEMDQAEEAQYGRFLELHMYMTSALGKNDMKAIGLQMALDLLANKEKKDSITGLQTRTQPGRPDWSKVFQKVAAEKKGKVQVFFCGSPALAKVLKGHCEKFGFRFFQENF
row,SMILES,z-score
1,CCOc1cc(C(O)C2C=CC3C(=O)N(C)C(=O)C3N2Nc2ccccc2)ccc1O (stereo not given),-1.78
2,CN(C)CCCNC(=O)[C@@H]1c2ccccc2C(=O)N(Cc2ccccc2Cl)[C@H]1c1ccc(CO)cc1,-0.0877
3,[N-]=[N+]=NCc1ccccc1[C@H]1OC(c2ccc(OCCCO)cc2)=N[C@@]1(CCS(=O)(=O)c1ccccc1)C(=O)N1CCCCC1,1.63
4,O=C1NC(=O)C2C1C=CC(C(O)c1ccco1)N2Nc1ccccn1 (stereo not given),-1.78
5,CCCCC(O)C1C=CC2C(=O)N(c3ccccc3)C(=O)C2N1Nc1ccc(C(C)C)cc1 (stereo not given),-1.92
6,C=CC[C@@]1(C(=O)N2CCOCC2)N=C(c2ccc(OCCCO)cc2)O[C@@H]1c1ccccc1CN=[N+]=[N-],-1.07
7,COC(=O)[C@H](Cc1ccccc1)N1CC(/C=C/C2CC2)=C[C@H]1[C@H](O)Cc1ccccc1,-0.607
8,C=CC[C@]1(C(=O)NCCN2CCOCC2)N=C(c2ccc(OCCCO)cc2)O[C@H]1c1ccccc1CN=[N+]=[N-],-0.426
9,COC(=O)[C@@]1(Cc2ccc(F)cc2)[C@H]2c3cc(C(=O)N4CCCC4)n(CCc4ccc(O)c(O)c4)c3C[C@H]2CN1C(=O)c1ccccc1,-6.63
10,[N-]=[N+]=NCc1ccccc1[C@H]1OC(c2ccc(OCCCO)cc2)=N[C@@]1(CCS(=O)(=O)c1ccccc1)C(=O)NCC(O)CO (stereo not given in full),1.64
11,C[C@]1(C(=O)NC2CC2)c2ccccc2C(=O)N(Cc2ccccc2)[C@H]1c1ccc(CO)cc1,-0.249
12,COC(=O)C(CC#Cc1ccc2c(c1)[C@]1(C(=O)N2)[C@H](c2ccccc2OCCO)N2[C@H](c3ccccc3)[C@H](c3ccccc3)OC(=O)[C@H]2[C@@H]1C(=O)NC[C@H](O)c1ccccc1)C(=O)OC,1.34
13,COCCOC(=O)N1C(=O)[C@@]2(c3cc(C#CCCO)ccc31)[C@H](C(=O)Nc1nc3ccccc3s1)[C@H]1C(=O)O[C@H](c3ccccc3)[C@H](c3ccccc3)N1[C@@H]2c1ccccc1OCCO,0.501
14,COCCOC(=O)N1C(=O)[C@@]2(c3cc(C#CC4=CCCCC4)ccc31)[C@H](c1ccc(O)cc1)N1[C@H](c3ccccc3)[C@H](c3ccccc3)OC(=O)[C@H]1[C@@H]2C(=O)N1CCN(c2ncccn2)CC1,0.715
15,C[C@@H]1NC(=O)[C@@]23C(=O)N[C@@H](Cc4ccccc4)C2[C@H](C)[C@@]2(C)O[C@H]2C3/C=C/C/C=C\CNC(=O)[C@@H]2CCCN2C1=O (stereo not given in full),-2.64
